Screening data as filed in PubChem BioAssay.
HTT prom inh = HTT promoter inhibition; HEK293 HTT promoter firefly luciferase reporter, 24 h; Potency, µM (top dose mostly 57.5 µM), for the others: top-dose activity change, negative = inhibition, most hits filed as inhibitors; 0.93% of 48,000 active; note: potency is the fitted concentration of half-maximal effect; nearly all actives have a fitted effect of over 50% in size
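HEK293 Fluc reporter, 2,500 cells/well, 24 h pre-culture; cpds up to 57.5 uM final, 24 h 37 degrees C; Dual-Glo, 10 min RT; normalized vehicle = 0%, zero RLU = -100%.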
HTT-AS promoter = HTT-AS promoter activation | HEK293 HTT-AS promoter firefly luciferase reporter, 24 h; response scale: percent change from vehicle, -100% = no light | Potency, µM (top dose mostly 57.5 µM), without a hit: at the highest dose activity change, positive = activation, usual class: activators | 0.24% of 48,000 active | AID 1508624; note: potency is the fitted concentration of half-maximal effect; nearly all actives have a fitted effect of over 55% in size
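HEK293 cells carrying firefly luciferase reporters were seeded at 2,500 per well in Opti-MEM and cultured for 24 h. They were then treated with compounds at up to 57.5 uM final for 24 h at 37 degrees C before Dual-Glo luminescence readout.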
FH mod = Identification of activators of human fumarate hydratase by quantitative high-throughput screening. Fumarate hydratase, mitochondrial (Homo sapiens), P07954. 0.22% of 54,000 active. Potency, µM (top dose mostly 79.9 µM), for inactives: top-dose activity change, negative = inhibition, most hits filed as inhibitors. FH coupled MDH/diaphorase resazurin fluorescence, 15 min. AID 1347055, 2019; note: potency is the fitted concentration of half-maximal effect; % is set by controls: 0 for no effect and ±100 for the full control effect; the screen sought activators but most active calls are inhibition curves; nearly all actives have a fitted effect of over 45% in size
GALC G270D act = enhancers of human galactocerebrosidase G270D mutant activity in cells | 0.1% of 45,000 active | 145M-Twi-hGALC-G270D cells (Twitcher mouse brain line with human GALC G270D), HMU-beta-Gal fluorescence, 48 h | Potency, µM (top dose mostly 57.5 µM), usual class: activators; note: potency is the fitted concentration of half-maximal effect; 0% is about no effect; nearly all actives have a fitted effect of over 65% in size
Target sequence (P54803 whole entry G286D): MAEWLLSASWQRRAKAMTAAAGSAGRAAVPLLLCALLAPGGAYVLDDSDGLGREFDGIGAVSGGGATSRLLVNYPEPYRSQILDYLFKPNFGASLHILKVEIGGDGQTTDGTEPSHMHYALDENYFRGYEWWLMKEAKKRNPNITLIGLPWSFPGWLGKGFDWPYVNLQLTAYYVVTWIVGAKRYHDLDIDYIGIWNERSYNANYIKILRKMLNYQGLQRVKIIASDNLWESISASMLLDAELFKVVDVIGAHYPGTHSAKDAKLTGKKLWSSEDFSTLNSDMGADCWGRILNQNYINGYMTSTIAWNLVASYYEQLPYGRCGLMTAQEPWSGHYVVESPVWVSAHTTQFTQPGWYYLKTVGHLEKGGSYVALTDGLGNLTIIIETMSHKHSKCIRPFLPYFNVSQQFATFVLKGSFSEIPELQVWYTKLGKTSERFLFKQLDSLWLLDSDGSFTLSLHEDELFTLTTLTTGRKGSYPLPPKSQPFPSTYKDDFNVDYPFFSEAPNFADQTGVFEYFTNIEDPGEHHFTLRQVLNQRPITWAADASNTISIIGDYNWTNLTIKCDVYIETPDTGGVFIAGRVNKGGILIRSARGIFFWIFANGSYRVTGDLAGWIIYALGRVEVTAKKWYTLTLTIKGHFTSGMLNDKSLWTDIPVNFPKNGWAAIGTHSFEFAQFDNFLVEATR
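Fluorogenic HMU-b-Gal hydrolysis (0.1 mM final, pH 5.2 citrate-phosphate with 1 mg/mL sodium taurocholate; carbonate stop buffer) measures mutant GALC activity after compound treatment of live 145M-Twi Twitcher brain cells stably carrying human GALC-G270D, with wild-type GALC line alongside; activation sought.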
DRV1 agonist = GPR32 (DRV1) agonism, beta-arrestin recruitment. CHO-K1 GPR32 beta-arrestin PathHunter luminescence, 90 min; zero percent set by DMSO-only wells. O75388. 2.5% of 48,000 active. activation, % at 76.9 µM;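 active = activation of at least 60% and not above a set upper limit, about 1 call in 100 departs from these limits; inconclusive = activation of 40% to 60%, or above that upper limit; inactive = activation under 40%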; note: 0% is about no effect
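Engineered CHO-K1 line co-expressing GPR32-ProLink and EA-beta-arrestin. Compound treatment lasted 90 min at 37 °C. Luminescence was recorded after 1 h with substrate at ambient temperature, relative to DMSO basal wells.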
NTMT1 inhibitor = NTMT1 methyltransferase inhibition | Q9BV86 | NTMT1 MTase-Glo SAH luminescence, purified enzyme | Potency, µM (titrated, usually from 114 µM), without a hit: at the top dose activity change, negative = inhibition, most hits filed as inhibitors | 2.5% of 59,000 active;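 note: potency is the fitted concentration of half-maximal effect; plate controls were DMSO vehicle for no effect and no enzyme for full effect; nearly all actives have a fitted effect of over 65% in size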
The depositor's hits bear a star; i = inactive; ? = inconclusive; nt = no result shown; ! = not active in a repeat; [ ] = another dose, or the depositor's remark. This is a sample that favours compounds with a hit; in the whole collection about 4.7% have one here. Unless noted, calls come from the whole dose curve; as a rule, active = well fitted curve in the direction sought with a large enough effect; inconclusive = small, poorly fitted or top-dose-only effect, or another doubt; inactive = no such curve, though single readings can be large; an effect the other way counts as inactive or inconclusive.

SMILES	HTT prom inh	HTT-AS promoter	FH mod	GALC G270D act	DRV1 agonist	NTMT1 inhibitor
COc1ccc(NC(=O)c2ccc(-c3nc(CSc4ccccc4)c(C)o3)cc2)cc1OC	?	-23%	?	i	16	-5%
CN1CCN(c2cccc(CNc3nn4c(=O)c5ccccc5nc4s3)c2)CC1	nt	nt	nt	nt	nt	7%
Fc1cccc(CN2CCc3nc(Nc4ccc5c(c4)OCCO5)ncc3C2)c1F	-12%	8%	-24%	i	-2	0%
O=C(Nc1nc2c(F)cc(F)cc2s1)c1ccc(S(=O)(=O)N2CCc3ccccc32)cc1	22µM*	-56%	-4%	i	-6	7%
Clc1cccc(-n2ncc3c(NC4CCCCC4)ncnc32)c1	-27%	?	?	i	109*	?
C=CC(=O)Nc1cccc(Nc2nc(Nc3ccccc3)ncc2C)c1	nt	nt	2%	nt	nt	45µM*
O=C(Nc1cccc(Nc2cc(Nc3cccc(C(F)(F)F)c3)ncn2)c1)C1CC1	nt	nt	?	nt	nt	10µM*
Cc1cccc(N2CCN(C(=O)C3CCN(c4ncnc5c4nc4n5CCCCC4)CC3)CC2C)c1 (stereo not given)	25µM*	-76%	-6%	i	12	-6%
CCCCC(CC)CNC(=O)CCCCCn1c(=O)[nH]c2ccsc2c1=O (stereo not given)	-29%	-22%	-11%	i	80*	3%
Cc1ccc(NC(=O)c2ccc(F)c(S(=O)(=O)NCCc3ccccc3)c2)cc1F	28µM*	-39%	?	i	20	2%
CCOc1ccc(CCNC(=O)c2cc3ccccc3o2)cc1OCC	nt	nt	nt	nt	nt	5%
Cc1cc2nc3ccc(=[N+](C)C)cc-3sc2cc1N	-12%	-20%	?	i	-50	22µM*
C[C@@H]1O[C@@H](O[C@H]2[C@H](Oc3cc(O)c(C(=O)CCc4ccc(O)cc4)c(O)c3)O[C@H](CO)[C@@H](O)[C@@H]2O)[C@H](O)[C@H](O)[C@H]1O	nt	nt	9%	nt	nt	-3%[57.5 µM]
O=C(Cc1ccc(Cl)c(Cl)c1)Nc1ccc([S+](=O)([O-])Nc2ccc([N+](=O)[O-])cc2)cc1	nt	nt	nt	nt	nt	-5%[57.5 µM]
CCCNC(=O)c1cn2ncnc(Nc3cc(C(=O)NC4CC4)ccc3C)c2c1C	nt	nt	nt	nt	nt	10%
CCOC(=O)c1c(C)[nH]c(C)c1S(=O)(=O)N1CCC(C(=O)Nc2cc(C)ccn2)CC1	-5%	3%	?	i	-2	-6%
COc1ccc(C(=O)Nc2ccc(N3CCOCC3)c(C(F)(F)F)c2)cc1OC	-39%	-37%	?	i	37	-30%
Cc1ccc(NC(=O)c2cc(S(=O)(=O)NCCC3=CCCCC3)ccc2F)cc1F	11µM*	-90%	?	i	1	4%
CCCN1CCCc2cc(CN(CCCN3CCOCC3)C(=O)Nc3ccc(Cl)c(Cl)c3)ccc21	-30%	-33%	?	i	0	79µM*
Fc1cc(Nc2nc(-c3ccncc3)nc3ccccc23)ccc1N1CCNCC1	nt	nt	nt	nt	nt	10µM*
CCCCOc1ccc(C(=O)N2CCC(c3nc4ccccc4o3)CC2)cc1	?	-23%	-25%	i	-11	-10%
CCCOc1ccc(/C=C/C(=O)Nc2sc(C)c(C)c2C(=O)OCC)cc1OC	-10%	-13%	0%	i	-11	79µM*
O=C(CCn1cnc2onc(-c3ccc(F)cc3)c2c1=O)Nc1cccc(C(F)(F)F)c1	?	-59%	?	i	?	-3%
Cc1ccc(S(=O)(=O)c2nnn3c2nc(NCc2ccccc2)c2sccc23)cc1	-31%	-41%	8%	i	-23	-7%
Cc1cccc(-n2c(C)cc(C(=O)C(=O)Nc3ccccc3F)c2C)c1C	8.9µM*	-20%	-25%	i	-3	4%
SMILES	HTT prom inh	HTT-AS promoter	FH mod	GALC G270D act	DRV1 agonist	NTMT1 inhibitor
CC(C)(O)[C@H]1CC[C@@](C)([C@H]2[C@@H](O)C[C@@]3(C)[C@@H]4C[C@H](O[C@@H]5O[C@H](CO)[C@@H](O)[C@H](O)[C@H]5O)[C@H]5C(C)(C)[C@@H](O[C@@H]6OC[C@@H](O)[C@H](O)[C@H]6O)CC[C@@]56C[C@@]46CC[C@]23C)O1	nt	nt	nt	nt	nt	-15%
COc1ccc(CSc2nc3ncc(Br)cc3[nH]2)cc1F	nt	nt	nt	nt	nt	7%[57.5 µM]
Cc1ccc(NC(=O)c2ccc(F)c(S(=O)(=O)N3CCc4ccccc4C3)c2)cc1F	?	-28%	?	i	-3	12%
O=C(CN1C(=O)COc2ccc(S(=O)(=O)NC3CCCC3)cc21)Nc1ccc(Cl)cc1	0%	8%	-21%	i	104*	?
COc1cc(C2NC(=O)c3c(sc4c3CCN(C)C4)N2)cc(Br)c1OC(=O)c1ccc(C)cc1 (stereo not given)	-1%	-12%	?	22µM*	37	-23%
CCCN1CCN(CCCNC(=O)c2c(C)nn(-c3ccc(F)cc3)c2-n2cccc2)CC1	-28%	0%	-5%	i	3	-6%
CC(=O)N1c2ccc(S(=O)(=O)NCC3CCC(C(=O)Nc4ccc(C)cc4)CC3)cc2CC1C (stereo not given)	?	-39%	?	i	2	5%
Cc1ccc(NS(=O)(=O)c2ccc3[nH]c4c(c3c2)CCCCCC4)cc1Cl	?	-49%	?	i	19	-3%
CC(C)(C)c1ccc(C(=O)Nc2onc3c2CCCC3)cc1	?	?	?	i	88*	-3%
N#C/C(=C\c1ccc(-c2ccc(Cl)c(C(=O)O)c2)o1)c1nc2ccccc2[nH]1	8%	5%	40µM*	i	-1	?
CC1=C(/C=C/C(C)=C/C=C/C(C)=C/C(=O)Nc2ccc(O)cc2)C(C)(C)CCC1	-17%	-27%	-21%[53.3 µM]	i	84*!	11%
CCN(CC)c1ccc(NC(=O)C2CCN(c3nnc(-n4cccc4)s3)CC2)c(C)c1	-34%	-19%	-15%	i	60*	3%
O=C(NC1CCN(Cc2ccccc2)CC1)c1ccc(Cn2c(=O)c3ccccc3n(Cc3ccccc3)c2=O)cc1	-21%	-23%	2%	i	10	79µM*
Cc1cc2c(s1)c1cnn(Cc3ccc(C)c(F)c3)c(=O)c1n2C	nt	nt	nt	nt	nt	79µM*
Cc1ccc(CCNC(=O)CN2CCN(Cc3ccc(Cl)cc3)C2=O)cc1	-15%	-7%	-5%	i	60*	-3%
